The source made the active and inactive calls. Calls follow the shape of the dose curve; as a rule, active = well fitted activation curve with a large enough effect; inconclusive = small, poorly fitted or top-dose-only effect; inactive = flat fitted curve, though single readings scatter. Peptide text beside a SMILES is read from it.
Experiment: Cellular Toxicity (caspase-3) HepG2 (AID 654);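 also: cells exposed to compound for 16 hours before reading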
Settings: HepG2 caspase-3 activation, luminescence, 0% = DMSO only, 100% = tamoxifen; series mostly up to 92.2 µM
From the text: NIH Chemical Genomics Center [NCGC]
NIH Molecular Libraries Screening Centers Network [MLSCN]
National Institutes of Environmental Health Sciences [NIEHS]
National Toxicology Program [NTP]
We have developed a 1536-well cell-based assay for quantitative high throughput screening (qHTS) against a number of cell lines to determine in vitro caspase 3/7 of small molecules. This particular assay uses the HepG2 cell line which is derived from human hepatocellular carcinoma.
NCGC Assay Protocol Summary:
The Caspase-Glo 3/7 assay (Promega) is a homogeneous method to measure caspase-3 and caspase-7 activities in cultured cells. The quantitation of caspase 3/7 activity is based on the cleavage of a peptide-aminoluciferin substrate. After caspase cleaves the substrate the free aminoluciferin is liberated and serves as the substrate of luciferase, which generates the light. The luminescent signal is proportional to amount of caspase 3/7 activity present.
Using the Caspase-Glo 3/7 assay, the amount of caspase 3/7 activity was measured in the HepG2 cell line with complete culture medium following compound treatment for 16 hours. The assay was performed in opaque white 1536-well plates. In the screen, tamoxifen and doxorubicin were used as positive controls. Library compounds were measured for their ability to cause the activation of caspase 3/7 in the cell line, as reflected by an increase in luminescence signal, in a concentration-dependent manner. Data were normalized to the controls for basal activity (DMSO only) and 100% stimulation (100 uM tamoxifen). AC50 values were determined from concentration-response data modeled with the standard Hill equation.
qHTS protocol for caspase 3/7 assay in HepG2 cells
[Step] [Parameter] [Value] [Description]
1. Reagent; 5 uL; 1500 HepG2 cells/well
2. Time; 5 hr; 37 °C incubation
4. Controls; 23 nL; Tamoxifen 0.23 uM to 100 uM & Doxorubicin 7.0 pM to 100 uM
5. Time; 16 hr; 37 °C incubation
6. Reagent; 5 uL; Caspase-Glo 3/7 reagent
7. Time; 20 min; Room Temperature
8. Detection; Luminescence; Viewlux plate reader
Keywords: caspase 3/7, apoptosis, HepG2 cell line, luminescence, NTPHTS, NTPHTS_NCGC, NIEHS, EPA, DSSTox, MLSMR, MLSCN, NIH Roadmap, qHTS, NCGC

SMILES | outcome
CCCc1cc(=O)[nH]c(=S)[nH]1 | inactive
CCCCC(CC)COC(=O)C(C#N)=C(c1ccccc1)c1ccccc1 (stereo not drawn) | inactive
CS(=O)(=O)OCCCCOS(C)(=O)=O | inactive
CC(=O)Nc1ccc(O)cc1 | inactive
NS(=O)(=O)c1cc(C(=O)O)c(NCc2ccco2)cc1Cl | inactive
Nc1ccc(S(N)(=O)=O)cc1 | inactive
COC(=O)[C@H](Cc1ccccc1)NC(=O)[C@@H](N)CC(=O)O (H-Asp-Phe-OMe) | inactive
CN(C)c1ccc2nc3ccc(=[N+](C)C)cc-3sc2c1 | inactive
Cc1cc(O)c2c(c1)C(=O)c1cc(O)cc(O)c1C2=O | inactive
Cc1ccc(C)c(OCCCC(C)(C)C(=O)O)c1 | inactive
CCc1nc(N)nc(N)c1-c1ccc(Cl)cc1 | inactive
COc1c2occc2cc2ccc(=O)oc12 | inactive
c1ccc2[nH]c(-c3cscn3)nc2c1 | inactive
